According to PubChem BioAssay (NCATS):
Where “and” joins values, the source holds several entries; their conditions need not be identical. Equal entries are not always repeated. Inconclusive results are not listed. Calls of active or inactive are those of the source. Unless noted, calls follow the shape of the dose curve; as a rule, active = well fitted curve in the direction sought with a large enough effect; inconclusive = small, poorly fitted or top-dose-only effect, or another doubt; inactive = no such curve, though single readings can be large; an effect the other way counts as inactive or inconclusive.

Assays:
[1] = Cell Viability - Jurkat (AID 426;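 active = dose-dependent loss of cell ATP signal giving a full or clear fitted curve, ranked by lower potency value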;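 also: potency is read from the fitted curve at half-maximal effect; cells exposed to compound for 40 hours at 37 °C before ATP read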); conditions: qHTS
Method in brief: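 Cytotoxicity taken as drop in cellular ATP (CellTiter-Glo luminescence, 20 min room temperature) after 40 hr, 37C treatment of 5000 Jurkat Clone E6-1 cells per well; concentration-response fitted with Hill equation for AC50.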

[2] = Cell Viability - N2a (AID 540); conditions: N2a mouse neuroblastoma cell viability; activity change, negative = cytotoxicity: at 92.2 µM (top of the series);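 also: plate controls were DMSO alone for no effect and tamoxifen control for full effect; nearly all actives have a fitted effect of over 45% in size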
Method in brief: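 CellTiter-Glo ATP luminescence, read 20 min after reagent at room temperature, reported viability following 40 h compound treatment at 37 °C. N2a mouse neuroblastoma cells seeded 1500/well; Hill equation gave AC50.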

[3] = Cell Viability - SH-SY5Y (AID 544); conditions: SH-SY5Y neuroblastoma cell viability; viability change, negative = cytotoxic: at 92.2 µM (top of the series);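 also: cells exposed to compound for 40 hours; 0% = DMSO alone and -100% = 100 µM tamoxifen; nearly all actives have a fitted effect of over 55% in size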
Method in brief: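 Cytotoxicity measured via ATP-dependent luciferase luminescence (CellTiter-Glo) following 40 h, 37 °C exposure of 1500 SH-SY5Y cells per well. Concentration-response data were fitted with the standard Hill equation to give AC50.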

[4] = Cellular Toxicity (caspase-3) NIH 3T3 (AID 666);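 also: caspase signal read after 16 h compound exposure; 0% = DMSO basal and 100% = 100 µM tamoxifen stimulation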
Method in brief: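 Caspase-Glo 3/7 luminescence reported caspase activation in 1000 NIH 3T3 cells/well after 16 h compound exposure at 37 C. DMSO set basal and 100 uM tamoxifen set 100% stimulation; concentration-response modeled with the Hill equation for AC50.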

[5] = MultiTox-Fluor Cytotoxicity Assay - LYMP1-001 - Live Cells (AID 947);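 also: 0% = DMSO only and full inhibition = tetraoctylammonium bromide control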
[6] = Cell Viability - LYMP2-004 (AID 966);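 also: plate controls were DMSO only for no effect and tetraoctylammonium bromide control for full effect; nearly all actives have a fitted effect of over 65% in size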
Method in brief: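 AC50 values come from Hill modelling of concentration-dependent loss of intracellular ATP, measured by CellTiter-Glo luminescence. Human LYMP2-004 lymphoblastoid cells (2500/well) were exposed to compound for 24 h at 37 C.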

[7] = Cell Viability - LYMP2-019 (AID 973);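 also: 0% = DMSO alone and full effect = 92 µM tetraoctylammonium bromide; nearly all actives have a fitted effect of over 55% in size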
Method in brief: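 AC50 values come from Hill-equation fits of luminescent intracellular ATP (CellTiter-Glo, 30 min, room temperature) following 24 h compound exposure at 37 C. Cells: LYMP2-019 lymphoblastoid line, 2500 per well, in complete culture medium.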

[8] = Cell Viability - LYMP2-025 (AID 976);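 also: plate controls were DMSO only for no effect and tetraoctylammonium bromide control for full effect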
Method in brief: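 Cytotoxicity read as loss of intracellular ATP (luciferase luminescence) after 24 h compound treatment at 37 C. Uses LYMP2-025 lymphoblastoid cells in 1536-well format; Hill-equation modelling gives AC50; tetraoctylammonium bromide as positive control.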

[9] = Cell Viability - LYMP2-012 (AID 982);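 also: cellular ATP by luciferase luminescence where a drop means cytotoxicity; cells exposed to compound for one day before reading; 0% = DMSO only and full loss = 92 µM tetraoctylammonium bromide; nearly all actives have a fitted effect of over 55% in size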
[10] = Cell Viability - LYMP2-014 (AID 983);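 also: plate controls were DMSO only for no effect and 92 µM tetraoctylammonium bromide for full effect; nearly all actives have a fitted effect of over 50% in size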
Method in brief: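 Intracellular ATP loss, read by luciferase luminescence, measures acute cytotoxicity after 24 h compound exposure of lymphoblastoid LYMP2-014 cells (2500/well, 37 C). Concentration-response data fitted to the Hill equation for AC50.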

[11] = Cell Viability - LYMP2-016 (AID 984); also: % is scaled to controls: 0 for no effect and ±100 for the full control effect; nearly all actives have a fitted effect of over 55% in size
Method in brief: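 qHTS, 1536-well: 2500 LYMP2-016 cells/well, 5 hr 37 C, compound added, 24 hr 37 C, CellTiter-Glo 30 min RT, luminescence. Tetraoctylammonium bromide positive control. AC50 via Hill fit.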

[12] = Cell Viability - LYMP2-018 (AID 985);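 also: plate controls were DMSO only for no effect and tetraoctylammonium bromide at 92 µM for full effect; nearly all actives have a fitted effect of over 50% in size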
Method in brief: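 Viability read as CellTiter-Glo luminescence (cellular ATP) after 24 hr compound exposure at 37 C of 2500 LYMP2-018 lymphoblastoid cells/well, pre-plated 5 hr. Hill-equation modelling gave AC50.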

[13] = Cell Viability - LYMP2-026 (AID 989); also: % is scaled to controls: 0 for no effect and ±100 for the full control effect; nearly all actives have a fitted effect of over 50% in size
Method in brief: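 Cytotoxicity read as ATP-dependent luminescence (CellTiter-Glo, 30 min room temperature) after 24 h compound treatment at 37 C. LYMP2-026 lymphoblastoid line seeded at 2500 cells/well; AC50 derived by standard Hill equation.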

[14] = target: Peroxisome proliferator-activated receptor gamma (Homo sapiens) (UniProt P37231); assay: qHTS assay for small molecule agonists of peroxisome proliferator-activated receptor gamma signaling (AID 588536; active = well fitted curve in the direction sought with a large enough effect in the signal ratio, with a control signal flat, not every such curve was filed as active; the % refers to the signal ratio;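 also: 0% = DMSO basal wells and 100% = rosiglitazone at 2 µM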)
Chain of Peroxisome proliferator-activated receptor gamma (Homo sapiens) (P37231 whole entry, looked up): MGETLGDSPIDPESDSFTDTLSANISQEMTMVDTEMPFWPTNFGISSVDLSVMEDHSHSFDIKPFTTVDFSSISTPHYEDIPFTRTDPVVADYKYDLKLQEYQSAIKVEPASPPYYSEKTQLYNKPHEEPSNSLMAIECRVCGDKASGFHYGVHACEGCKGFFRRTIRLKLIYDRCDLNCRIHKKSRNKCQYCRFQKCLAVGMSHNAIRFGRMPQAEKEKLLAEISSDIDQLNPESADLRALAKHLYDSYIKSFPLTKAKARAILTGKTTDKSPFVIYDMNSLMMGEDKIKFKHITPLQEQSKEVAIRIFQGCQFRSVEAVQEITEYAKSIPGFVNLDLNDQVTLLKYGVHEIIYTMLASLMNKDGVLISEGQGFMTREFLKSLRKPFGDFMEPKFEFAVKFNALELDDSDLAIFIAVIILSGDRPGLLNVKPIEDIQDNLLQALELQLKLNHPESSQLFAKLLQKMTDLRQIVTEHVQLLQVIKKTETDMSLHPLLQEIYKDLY
Method in brief: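 Cells were plated and held 6–6.5 h at 37 C, then compounds were added as a titration series. After a further 16 h, CCF4 dye was loaded for 2 h at room temperature and emission at 460/530 nm recorded.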

[15] = qHTS assay for small molecule antagonists of retinoid X receptor alpha signaling (AID 588546); conditions: HEK293T RXRa-UAS-bla, beta-lactamase ratio, antagonist mode; measured here: W530 green channel, cytotoxicity proxy;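 also: cells stimulated with 9-cis-retinoic acid as agonist; % is scaled to controls: 0 for no effect and ±100 for the full control effect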
Method in brief: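 Beta-lactamase reporter inhibition, read as CCF4 fluorescence ratio (ex 405, em 460/530 nm) after 2 h at RT. HEK293T UAS-bla cells, 2500/well, were stimulated with 9-cis-RA at 500 or 100 nM final alongside test compound for 18 h at 37 C.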

[16] = target: Thyroid hormone receptor beta (Homo sapiens) (UniProt P10828); assay: qHTS assay for small molecule antagonists of thyroid hormone receptor beta signaling (AID 588547; active = well fitted inhibition curve with a large enough effect in the signal ratio, with a control signal flat, not every such curve was filed as active; the % refers to the signal ratio;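 also: cells stimulated with 0.4 nM T3 agonist during compound exposure; % is scaled to controls: 0 for no effect and ±100 for the full control effect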); conditions: TR-UAS-bla HEK293, beta-lactamase ratio, antagonist mode, 18 h
Chain of Thyroid hormone receptor beta (Homo sapiens) (P10828 whole entry, looked up): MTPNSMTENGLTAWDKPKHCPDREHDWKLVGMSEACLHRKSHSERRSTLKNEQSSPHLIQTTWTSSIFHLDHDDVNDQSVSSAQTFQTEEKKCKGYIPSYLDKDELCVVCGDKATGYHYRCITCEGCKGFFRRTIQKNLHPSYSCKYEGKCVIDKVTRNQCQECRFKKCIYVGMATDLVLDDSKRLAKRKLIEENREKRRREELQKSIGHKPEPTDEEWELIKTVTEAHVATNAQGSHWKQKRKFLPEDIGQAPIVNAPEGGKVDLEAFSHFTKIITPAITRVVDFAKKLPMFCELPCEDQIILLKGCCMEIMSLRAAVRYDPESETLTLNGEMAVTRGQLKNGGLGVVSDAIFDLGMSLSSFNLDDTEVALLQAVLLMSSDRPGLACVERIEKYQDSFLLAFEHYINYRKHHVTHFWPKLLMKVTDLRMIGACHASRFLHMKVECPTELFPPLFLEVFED
Method in brief: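 Inhibition of T3-driven (0.4nM final) beta-lactamase reporter activity was measured over 0.59 nM to 92 uM compound after 18 h at 37 C. The cells were GripTite HEK293 TR-UAS-bla in charcoal/dextran-stripped serum, with CCF4 ratio read-out and IC50 from Hill fits.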

[17] = target: Tumor necrosis factor (Homo sapiens) (UniProt P01375); assay: qHTS assay to identify small molecules that stimulate Tumor Necrosis Factor-alpha (TNF-alpha) secretion (AID 651757; active = well fitted curve in the direction sought with a large enough effect in the signal ratio; the % refers to the signal ratio; also: 0% is about no effect)
Chain of Tumor necrosis factor (Homo sapiens) (P01375 whole entry, looked up): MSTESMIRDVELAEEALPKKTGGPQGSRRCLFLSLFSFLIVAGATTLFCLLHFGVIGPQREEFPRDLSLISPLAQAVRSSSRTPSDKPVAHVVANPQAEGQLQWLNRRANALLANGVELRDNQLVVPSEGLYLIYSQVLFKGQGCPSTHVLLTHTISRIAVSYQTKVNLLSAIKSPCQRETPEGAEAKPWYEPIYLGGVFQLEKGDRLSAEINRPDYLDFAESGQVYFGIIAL
Method in brief: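 Secreted TNF-alpha quantified by TR-FRET sandwich of two labeled anti-TNF-alpha antibodies, incubated 3 hr at room temperature. Preceded by 17 hr, 37 C compound treatment of THP-1 cells at 3000 cells/well.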

[18] = Cellular Toxicity (caspase-3) H-4-II-E (AID 663); conditions: Potency: caspase-3 activation;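 also: cells exposed to compound for 16 hr before readout; 0% = DMSO basal and 100% = 100 µM tamoxifen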
Method in brief: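 Caspase 3/7 activation measured by luminescent aminoluciferin substrate cleavage after 16 hr compound treatment of H-4-II-E cells in complete medium. Increase normalized between DMSO (basal) and 100 uM tamoxifen (100%); Hill-equation AC50 from concentration-response.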

[19] = target: Nuclear receptor subfamily 1 group I member 2 (Rattus norvegicus) (UniProt Q9R1A7); assay: qHTS assay for small molecule activators of the rat pregnane X receptor (rPXR) signaling pathway (AID 651751; call rule not given here; also: 0% is about no effect); conditions: rPXR reporter cells, luciferase (One-Glo), 24 h
Chain of Nuclear receptor subfamily 1 group I member 2 (Rattus norvegicus) (Q9R1A7 whole entry, looked up): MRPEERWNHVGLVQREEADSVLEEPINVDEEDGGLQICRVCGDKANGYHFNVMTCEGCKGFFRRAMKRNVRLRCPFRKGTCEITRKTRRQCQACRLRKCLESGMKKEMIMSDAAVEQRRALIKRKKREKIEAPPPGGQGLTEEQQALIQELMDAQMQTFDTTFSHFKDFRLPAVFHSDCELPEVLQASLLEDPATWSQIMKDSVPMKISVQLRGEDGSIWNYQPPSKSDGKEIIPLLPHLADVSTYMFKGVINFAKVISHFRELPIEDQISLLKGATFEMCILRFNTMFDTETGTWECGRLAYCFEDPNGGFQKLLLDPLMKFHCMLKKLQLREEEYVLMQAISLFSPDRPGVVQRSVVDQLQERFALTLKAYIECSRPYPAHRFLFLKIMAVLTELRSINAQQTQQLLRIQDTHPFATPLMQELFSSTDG

Nc1ccc2ccccc2c1
inactive: Potency [1] > 92 µM | Potency [2] | Potency [3] | Potency [4] | outcome [5] | Potency [6] | Potency [7] | Potency [8] | Potency [9] | Potency [10] | Potency [11] | Potency [12] | Potency [13] | outcome [14] | activity change % (negative = inhibition) [16] -16.4% | outcome [17]
-4.26%: max response [15]

CCOC(=O)CBr
-3.97%: max response [15]
inactive: Potency [1] > 92 µM | Potency [2] | Potency [3] | Potency [18] | outcome [5] | Potency [6] | Potency [7] | Potency [8] | Potency [9] | Potency [10] | Potency [11] | Potency [12] | Potency [13] | outcome [14] | activity change % (negative = inhibition) [16] -6.62% | outcome [17] | max response [19] 2.21%

C=CC(=O)OC
inactive: Potency [1] > 92 µM | Potency [2] | Potency [3] | Potency [18] | Potency [4] | outcome [5] | Potency [6] | Potency [7] | Potency [8] | Potency [9] | Potency [10] | Potency [11] | Potency [12] | Potency [13] | outcome [14] | activity change % (negative = inhibition) [16] -6.86% | outcome [17] | max response [19] 0.297%
-10.6%: max response [15]

CC12CC1(C)C(=O)N(c1cc(Cl)cc(Cl)c1)C2=O (stereo not given)
4.78%: max response [15]
inactive: Potency [1] > 92 µM | Potency [2] | Potency [3] | Potency [18] | Potency [4] | outcome [5] | Potency [6] | Potency [7] | Potency [8] | Potency [10] | Potency [11] | Potency [12] | Potency [13] | outcome [14] | activity change % (negative = inhibition) [16] 4.26% and 9.02% | outcome [17] | max response [19] 12.6% and 11%

Cc1ccc(OP(=O)(Oc2ccc(C)cc2)Oc2ccc(C)cc2)cc1
-10.5% and -16.2%: max response [15]
inactive: Potency [3] | Potency [18] | Potency [4] | outcome [5] | Potency [6] | Potency [7] | Potency [8] | Potency [9] | Potency [10] | Potency [11] | Potency [12] | Potency [13] | activity change % (negative = inhibition) [16] -7.32% and 3.64% | outcome [17]

O=C(Cl)OCc1ccccc1
inactive: Potency [1] > 92 µM | Potency [2] | Potency [3] | Potency [18] | Potency [4] | outcome [5] | Potency [6] | Potency [7] | Potency [8] | Potency [9] | Potency [10] | Potency [11] | Potency [12] | Potency [13] | outcome [14] | outcome [17] | max response [19] 4.69%
-3.27%: max response [15]

CCOP(=O)(OCC)OCC
9.41% and -13.4%: max response [15]
inactive: Potency [1] > 92 µM | Potency [2] | Potency [3] | Potency [18] | Potency [4] | outcome [5] | Potency [6] | Potency [7] | Potency [8] | Potency [9] | Potency [10] | Potency [11] | Potency [12] | Potency [13] | outcome [14] | activity change % (negative = inhibition) [16] -0.564% and 12.2% | outcome [17] | max response [19] 0.98% and -0.959%

Oc1ccc(Cl)c(Cl)c1Cl
inactive: Potency [1] > 92 µM | Potency [3] | Potency [18] | Potency [4] | outcome [5] | Potency [6] | Potency [7] | Potency [8] | Potency [9] | Potency [10] | Potency [11] | Potency [12] | Potency [13] | outcome [14] | activity change % (negative = inhibition) [16] 14.5% | outcome [17] | max response [19] 8.33%

S=C1NCCN1
-7.1% and 12.2%: max response [15]
inactive: Potency [1] > 92 µM | Potency [2] | Potency [3] | Potency [18] | Potency [6] | Potency [7] | Potency [8] | Potency [9] | Potency [10] | Potency [11] | Potency [12] | Potency [13] | outcome [14] | activity change % (negative = inhibition) [16] -23.2% and -6.83% | outcome [17] | max response [19] 6.01% and -10.7%

CSSC
inactive: Potency [1] > 92 µM | Potency [2] | Potency [3] | Potency [18] | Potency [4] | Potency [6] | Potency [7] | Potency [8] | Potency [9] | Potency [10] | Potency [11] | Potency [12] | Potency [13] | activity change % (negative = inhibition) [16] -18.7% | outcome [17] | max response [19] -2.6%
-12.8%: max response [15]
